# Source: ChEMBL document CHEMBL2218924, “A broad activity screen in support of a chemogenomic map for kinase signalling research and drug discovery” (Biochem J, 2013)
# Assays:
# [1] = biological target: T1, Ephrin type-B receptor 1 (Homo sapiens) (UniProt P54762); conditions: at 10 µM
# T1 sequence (whole entry): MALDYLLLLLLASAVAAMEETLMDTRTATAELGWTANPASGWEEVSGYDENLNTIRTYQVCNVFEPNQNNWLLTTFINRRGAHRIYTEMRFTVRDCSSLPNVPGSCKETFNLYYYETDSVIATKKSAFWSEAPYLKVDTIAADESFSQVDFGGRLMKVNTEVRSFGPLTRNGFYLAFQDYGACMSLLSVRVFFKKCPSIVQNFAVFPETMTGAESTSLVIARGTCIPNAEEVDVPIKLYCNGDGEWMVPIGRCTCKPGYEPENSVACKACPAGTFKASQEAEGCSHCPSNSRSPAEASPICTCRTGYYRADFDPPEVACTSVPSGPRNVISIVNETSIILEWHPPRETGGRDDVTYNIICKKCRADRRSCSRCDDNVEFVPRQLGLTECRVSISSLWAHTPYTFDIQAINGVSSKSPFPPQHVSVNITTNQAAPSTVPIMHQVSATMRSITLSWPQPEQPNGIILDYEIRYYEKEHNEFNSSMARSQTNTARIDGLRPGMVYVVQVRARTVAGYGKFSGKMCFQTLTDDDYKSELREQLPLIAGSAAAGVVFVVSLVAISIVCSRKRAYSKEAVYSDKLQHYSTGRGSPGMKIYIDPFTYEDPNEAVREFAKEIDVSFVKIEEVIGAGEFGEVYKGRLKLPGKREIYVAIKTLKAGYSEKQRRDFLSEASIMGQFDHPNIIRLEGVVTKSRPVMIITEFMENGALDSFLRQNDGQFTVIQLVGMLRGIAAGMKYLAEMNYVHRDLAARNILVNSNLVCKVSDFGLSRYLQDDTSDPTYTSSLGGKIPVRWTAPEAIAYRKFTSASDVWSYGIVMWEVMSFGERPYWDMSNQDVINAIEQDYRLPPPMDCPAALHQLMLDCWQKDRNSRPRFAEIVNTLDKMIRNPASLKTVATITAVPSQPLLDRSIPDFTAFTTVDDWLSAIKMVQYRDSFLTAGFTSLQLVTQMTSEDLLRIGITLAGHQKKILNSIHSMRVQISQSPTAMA
# [2] = biological target: T2, Ephrin type-B receptor 2 (Homo sapiens) (UniProt P29323); conditions: at 1 µM
# T2 sequence (whole entry): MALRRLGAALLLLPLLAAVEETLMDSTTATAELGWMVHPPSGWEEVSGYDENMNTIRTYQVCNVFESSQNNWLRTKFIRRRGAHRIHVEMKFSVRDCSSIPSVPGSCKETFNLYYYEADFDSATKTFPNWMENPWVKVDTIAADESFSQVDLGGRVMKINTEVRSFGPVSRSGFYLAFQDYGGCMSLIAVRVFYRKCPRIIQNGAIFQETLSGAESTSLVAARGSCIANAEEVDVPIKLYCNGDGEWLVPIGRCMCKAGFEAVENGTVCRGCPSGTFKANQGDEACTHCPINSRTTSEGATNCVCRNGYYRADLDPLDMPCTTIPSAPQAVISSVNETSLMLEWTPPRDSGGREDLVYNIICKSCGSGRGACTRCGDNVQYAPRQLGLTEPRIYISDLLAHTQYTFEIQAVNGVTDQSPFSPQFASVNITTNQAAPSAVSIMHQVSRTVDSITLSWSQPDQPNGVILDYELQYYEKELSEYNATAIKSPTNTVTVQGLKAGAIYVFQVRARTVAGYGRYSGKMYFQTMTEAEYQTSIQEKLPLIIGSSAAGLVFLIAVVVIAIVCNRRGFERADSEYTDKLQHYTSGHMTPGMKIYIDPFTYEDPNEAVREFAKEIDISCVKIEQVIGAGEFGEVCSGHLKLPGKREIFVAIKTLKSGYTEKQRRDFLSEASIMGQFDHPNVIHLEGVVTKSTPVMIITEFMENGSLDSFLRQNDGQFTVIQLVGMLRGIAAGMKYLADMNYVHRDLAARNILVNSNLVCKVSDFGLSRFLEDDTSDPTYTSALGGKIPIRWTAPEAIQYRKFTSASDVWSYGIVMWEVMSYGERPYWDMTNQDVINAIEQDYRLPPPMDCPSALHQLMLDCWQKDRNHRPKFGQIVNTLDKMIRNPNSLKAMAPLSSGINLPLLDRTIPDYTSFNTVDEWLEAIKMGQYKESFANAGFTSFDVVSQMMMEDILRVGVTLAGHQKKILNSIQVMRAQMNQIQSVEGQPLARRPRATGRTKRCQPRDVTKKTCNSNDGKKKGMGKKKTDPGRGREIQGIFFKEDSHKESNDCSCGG
# [3] = biological target: T2, Ephrin type-B receptor 2 (Homo sapiens); conditions: at 10 µM
# [4] = biological target: T3, Ephrin type-B receptor 3 (Homo sapiens) (UniProt P54753); conditions: at 1 µM
# T3 sequence (whole entry): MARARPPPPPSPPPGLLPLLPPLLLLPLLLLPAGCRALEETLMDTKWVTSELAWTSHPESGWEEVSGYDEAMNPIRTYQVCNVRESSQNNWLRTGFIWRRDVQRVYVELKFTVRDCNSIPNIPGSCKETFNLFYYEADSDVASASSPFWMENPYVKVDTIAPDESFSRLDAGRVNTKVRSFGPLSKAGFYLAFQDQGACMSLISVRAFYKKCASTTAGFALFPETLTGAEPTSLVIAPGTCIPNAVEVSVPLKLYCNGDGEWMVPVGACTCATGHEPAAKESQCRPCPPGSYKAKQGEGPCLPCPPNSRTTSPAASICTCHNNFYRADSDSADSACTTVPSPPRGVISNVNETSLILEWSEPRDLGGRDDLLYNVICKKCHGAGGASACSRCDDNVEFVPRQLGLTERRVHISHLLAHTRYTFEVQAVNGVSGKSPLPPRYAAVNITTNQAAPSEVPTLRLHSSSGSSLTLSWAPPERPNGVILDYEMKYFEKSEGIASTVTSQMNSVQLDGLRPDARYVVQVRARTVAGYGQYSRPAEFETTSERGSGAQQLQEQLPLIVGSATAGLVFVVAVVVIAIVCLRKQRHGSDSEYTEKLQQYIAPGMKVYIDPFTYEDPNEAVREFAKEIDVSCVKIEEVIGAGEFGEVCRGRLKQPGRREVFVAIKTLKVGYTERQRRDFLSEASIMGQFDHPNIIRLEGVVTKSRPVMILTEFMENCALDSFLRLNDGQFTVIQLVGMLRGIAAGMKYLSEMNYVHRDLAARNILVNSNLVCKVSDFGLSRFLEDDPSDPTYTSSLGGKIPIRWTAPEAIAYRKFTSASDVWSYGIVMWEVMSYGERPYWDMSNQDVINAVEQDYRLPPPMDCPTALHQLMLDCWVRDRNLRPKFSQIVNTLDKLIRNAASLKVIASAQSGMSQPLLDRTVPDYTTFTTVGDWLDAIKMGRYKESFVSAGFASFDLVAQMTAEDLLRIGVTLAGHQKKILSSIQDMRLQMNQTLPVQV
# [5] = biological target: T3, Ephrin type-B receptor 3 (Homo sapiens); conditions: at 10 µM
# [6] = biological target: T4, Ephrin type-B receptor 4 (Homo sapiens) (UniProt P54760); conditions: at 1 µM
# T4 sequence (whole entry): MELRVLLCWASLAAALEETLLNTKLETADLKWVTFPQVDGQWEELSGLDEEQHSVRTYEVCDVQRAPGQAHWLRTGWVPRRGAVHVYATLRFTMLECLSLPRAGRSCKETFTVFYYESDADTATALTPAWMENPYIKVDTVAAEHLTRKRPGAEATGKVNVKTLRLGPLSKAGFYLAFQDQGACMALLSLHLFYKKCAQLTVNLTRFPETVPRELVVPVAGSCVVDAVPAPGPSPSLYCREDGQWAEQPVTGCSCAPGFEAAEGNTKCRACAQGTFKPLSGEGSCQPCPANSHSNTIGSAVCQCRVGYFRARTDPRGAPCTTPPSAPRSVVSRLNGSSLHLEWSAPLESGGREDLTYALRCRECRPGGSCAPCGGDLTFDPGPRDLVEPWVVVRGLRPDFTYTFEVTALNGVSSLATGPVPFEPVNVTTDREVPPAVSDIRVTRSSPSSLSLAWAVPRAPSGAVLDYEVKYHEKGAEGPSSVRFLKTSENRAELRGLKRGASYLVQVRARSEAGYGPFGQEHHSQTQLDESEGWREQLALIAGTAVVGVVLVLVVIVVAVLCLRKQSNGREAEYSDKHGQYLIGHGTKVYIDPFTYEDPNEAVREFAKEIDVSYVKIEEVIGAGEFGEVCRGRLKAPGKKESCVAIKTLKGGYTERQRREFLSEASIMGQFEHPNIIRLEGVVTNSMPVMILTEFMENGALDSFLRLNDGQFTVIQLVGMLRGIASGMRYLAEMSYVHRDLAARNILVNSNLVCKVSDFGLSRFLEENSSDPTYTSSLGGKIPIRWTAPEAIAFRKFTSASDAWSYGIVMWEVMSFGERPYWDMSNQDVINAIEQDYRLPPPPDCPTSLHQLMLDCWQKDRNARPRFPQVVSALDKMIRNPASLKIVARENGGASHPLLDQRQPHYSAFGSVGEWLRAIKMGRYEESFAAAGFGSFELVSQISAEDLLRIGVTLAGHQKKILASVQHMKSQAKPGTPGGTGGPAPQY
# [7] = biological target: T4, Ephrin type-B receptor 4 (Homo sapiens); conditions: at 10 µM
# [8] = biological target: Receptor tyrosine-protein kinase erbB-4 (Homo sapiens) (UniProt Q15303); conditions: at 1 µM
# Receptor tyrosine-protein kinase erbB-4 (Homo sapiens), sequence (Q15303 whole entry): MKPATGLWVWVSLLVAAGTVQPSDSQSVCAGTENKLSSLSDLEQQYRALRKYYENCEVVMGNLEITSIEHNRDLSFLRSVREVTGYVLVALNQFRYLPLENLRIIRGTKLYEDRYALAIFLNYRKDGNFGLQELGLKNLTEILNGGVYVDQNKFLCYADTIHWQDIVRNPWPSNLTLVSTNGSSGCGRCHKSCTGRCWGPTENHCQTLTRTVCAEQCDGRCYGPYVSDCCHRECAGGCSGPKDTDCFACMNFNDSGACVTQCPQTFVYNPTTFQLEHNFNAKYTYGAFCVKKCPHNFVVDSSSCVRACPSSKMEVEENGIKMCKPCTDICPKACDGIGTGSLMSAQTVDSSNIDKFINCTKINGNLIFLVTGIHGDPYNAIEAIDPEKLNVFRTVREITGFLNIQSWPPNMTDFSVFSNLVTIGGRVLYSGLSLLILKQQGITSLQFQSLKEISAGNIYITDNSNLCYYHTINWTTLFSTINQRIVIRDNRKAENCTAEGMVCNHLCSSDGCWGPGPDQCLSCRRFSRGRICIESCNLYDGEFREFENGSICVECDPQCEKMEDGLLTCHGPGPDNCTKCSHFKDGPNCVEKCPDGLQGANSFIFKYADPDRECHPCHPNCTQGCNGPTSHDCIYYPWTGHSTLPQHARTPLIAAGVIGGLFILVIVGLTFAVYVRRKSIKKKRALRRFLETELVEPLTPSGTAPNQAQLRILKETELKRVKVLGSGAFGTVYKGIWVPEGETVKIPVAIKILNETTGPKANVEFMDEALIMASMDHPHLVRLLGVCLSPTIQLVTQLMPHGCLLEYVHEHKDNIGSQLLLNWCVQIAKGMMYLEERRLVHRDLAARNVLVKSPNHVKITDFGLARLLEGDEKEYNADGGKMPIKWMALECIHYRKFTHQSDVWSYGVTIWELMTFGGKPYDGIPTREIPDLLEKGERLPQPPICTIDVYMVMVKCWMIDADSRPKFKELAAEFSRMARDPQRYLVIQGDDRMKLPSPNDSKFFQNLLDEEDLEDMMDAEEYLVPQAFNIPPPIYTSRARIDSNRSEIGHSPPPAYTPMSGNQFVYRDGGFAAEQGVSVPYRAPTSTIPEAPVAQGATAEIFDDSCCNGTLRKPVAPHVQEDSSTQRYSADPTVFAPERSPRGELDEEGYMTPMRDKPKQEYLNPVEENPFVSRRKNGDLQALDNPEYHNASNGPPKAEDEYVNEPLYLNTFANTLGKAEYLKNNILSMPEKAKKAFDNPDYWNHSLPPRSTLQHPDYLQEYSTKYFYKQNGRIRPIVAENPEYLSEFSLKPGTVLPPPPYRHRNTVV
# [9] = biological target: Receptor tyrosine-protein kinase erbB-4 (Homo sapiens) (UniProt Q15303); conditions: at 10 µM
# [10] = biological target: Focal adhesion kinase 1 (Homo sapiens) (UniProt Q05397); conditions: at 1 µM
# Focal adhesion kinase 1 (Homo sapiens), sequence (Q05397 2-1052 limits assumed): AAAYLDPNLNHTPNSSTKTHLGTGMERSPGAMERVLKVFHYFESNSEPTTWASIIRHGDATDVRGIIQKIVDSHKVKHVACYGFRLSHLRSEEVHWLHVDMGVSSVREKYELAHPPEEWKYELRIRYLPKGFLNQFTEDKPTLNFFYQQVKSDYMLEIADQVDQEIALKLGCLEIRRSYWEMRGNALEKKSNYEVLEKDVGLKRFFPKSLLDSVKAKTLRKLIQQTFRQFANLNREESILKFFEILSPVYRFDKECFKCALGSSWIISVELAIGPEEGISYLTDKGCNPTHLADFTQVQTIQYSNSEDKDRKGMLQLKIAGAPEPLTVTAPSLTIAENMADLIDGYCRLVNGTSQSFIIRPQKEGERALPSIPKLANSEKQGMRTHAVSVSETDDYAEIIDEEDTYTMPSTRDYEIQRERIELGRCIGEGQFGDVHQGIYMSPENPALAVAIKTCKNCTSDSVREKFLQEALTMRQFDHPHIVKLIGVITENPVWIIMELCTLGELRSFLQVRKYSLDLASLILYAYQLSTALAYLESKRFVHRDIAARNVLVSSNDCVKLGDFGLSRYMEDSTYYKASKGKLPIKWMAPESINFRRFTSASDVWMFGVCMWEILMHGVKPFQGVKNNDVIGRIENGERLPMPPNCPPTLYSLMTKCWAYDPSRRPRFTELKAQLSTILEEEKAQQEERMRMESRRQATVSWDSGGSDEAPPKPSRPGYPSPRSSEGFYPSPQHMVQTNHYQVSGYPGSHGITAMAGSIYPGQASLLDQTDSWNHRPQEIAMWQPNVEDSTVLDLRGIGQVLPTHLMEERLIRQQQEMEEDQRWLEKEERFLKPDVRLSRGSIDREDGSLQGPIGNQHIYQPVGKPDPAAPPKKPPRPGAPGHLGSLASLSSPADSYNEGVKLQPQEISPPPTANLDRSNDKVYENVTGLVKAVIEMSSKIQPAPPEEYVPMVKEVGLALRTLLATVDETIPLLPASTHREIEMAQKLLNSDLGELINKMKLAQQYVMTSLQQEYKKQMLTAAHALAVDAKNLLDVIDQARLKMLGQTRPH
structure (smiles),measurement,setting,value
COc1ccc(C(=O)Nc2sc3c(c2C(N)=O)CCCC3)cc1OC,residual activity,[1],100%
same,residual activity,[2],122%
same,residual activity,[3],110%
same,residual activity,[4],110% (inactive)
same,residual activity,[5],122%
same,residual activity,[6],98%
same,residual activity,[7],120%
same,residual activity,[8],87%
same,residual activity,[9],97%
same,residual activity,[10],119%
